Experimental data as given in PubChem BioAssay (EPA / NIEHS).
Inconclusive results are not listed. Active and inactive are the calls of the source. Rule for the calls: active = hit-call score of the fitted dose curve at least 0.9, where 1 is the maximum; inconclusive = response in the unintended direction; inactive = score below 0.9.

target: human RAR-related Orphan Receptor gamma (RORg), RORC (gene 6097) (UniProt P51449); assay: ATG_RORg_TRANS: Attagene TRANS-FACTORIAL HepG2 Assay for human RAR-related Orphan Receptor gamma (RORg) (AID 2283011)
Sequence (P51449 whole entry, looked up, the tested form may be a part): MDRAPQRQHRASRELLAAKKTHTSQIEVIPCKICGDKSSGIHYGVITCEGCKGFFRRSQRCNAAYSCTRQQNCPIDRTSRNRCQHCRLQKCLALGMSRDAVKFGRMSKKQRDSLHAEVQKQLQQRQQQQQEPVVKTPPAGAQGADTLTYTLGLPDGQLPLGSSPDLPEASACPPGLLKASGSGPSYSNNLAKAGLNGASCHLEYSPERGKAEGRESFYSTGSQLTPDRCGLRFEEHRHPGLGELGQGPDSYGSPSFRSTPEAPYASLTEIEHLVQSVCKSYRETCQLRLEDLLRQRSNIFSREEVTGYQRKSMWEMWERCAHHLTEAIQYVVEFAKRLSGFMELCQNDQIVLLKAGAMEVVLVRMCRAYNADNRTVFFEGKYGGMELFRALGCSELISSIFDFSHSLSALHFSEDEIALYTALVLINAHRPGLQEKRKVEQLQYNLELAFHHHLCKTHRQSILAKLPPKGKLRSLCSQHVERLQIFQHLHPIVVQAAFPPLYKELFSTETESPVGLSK
Summary of the method: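 Readout: reporter transcript induction (RT-PCR, fluorescent primer extension, capillary electrophoresis) after 24 h compound exposure of transiently transfected HepG2 cells carrying a RORg-Gal4 chimera and GAL4-UAS reporters; DMSO served as baseline, with increasing signal fitted.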

| Compound | outcome |
| --- | --- |
| COc1ccccc1N=Nc1c(S(=O)(=O)O)cc2cc(S(=O)(=O)O)cc(NC(C)=O)c2c1O | inactive |
| CCCCC1(COC(=O)CCC(=O)O)C(=O)N(c2ccccc2)N(c2ccccc2)C1=O | inactive |
| CS(=O)(=O)OCCCCOS(C)(=O)=O | inactive |
| CCCC[P+](CCCC)(CCCC)CCCC | inactive |
| CS(C)=O | inactive |
| [O-]n1ccccc1=S.[O-]n1ccccc1=S.[Zn+2] | inactive |
| CCN(CC)C(=O)N(CC)CC | inactive |
| [Cl][Au]([Cl])[Cl] | inactive |
| Nc1ccc2c(O)cc(S(=O)(=O)O)cc2c1 | inactive |
| C=C(C#N)C(=O)OCC | inactive |
| CCCCC(CC)COC(C)=O (stereo not drawn) | inactive |
| CCN(CCN)c1cccc(C)c1 | inactive |
| C=CC(C)C#N (stereo not drawn) | inactive |
| CCOC(=O)C1OC1c1ccccc1 (stereo not drawn) | inactive |
| C/C=C(\C)C(=O)OCCc1ccccc1 | inactive |
| Brc1ccc(Br)c(Br)c1 | inactive |
| CC(=O)O[C@@H]1C[C@@H]2CC[C@@]1(C)C2(C)C | inactive |
| OC[C@H]1O[C@@H]2O[C@H]3[C@H](O)[C@@H](O)[C@@H](O[C@H]4[C@H](O)[C@@H](O)[C@@H](O[C@H]5[C@H](O)[C@@H](O)[C@@H](O[C@H]6[C@H](O)[C@@H](O)[C@@H](O[C@H]7[C@H](O)[C@@H](O)[C@@H](O[C@H]8[C@H](O)[C@@H](O)[C@@H](O[C@H]9[C@H](O)[C@@H](O)[C@@H](O[C@H]1[C@H](O)[C@H]2O)O[C@@H]9CO)O[C@@H]8CO)O[C@@H]7CO)O[C@@H]6CO)O[C@@H]5CO)O[C@@H]4CO)O[C@@H]3CO | inactive |

| Compound | outcome |
| --- | --- |
| Cc1cc(CCC(=O)OCCOCCOCCOC(=O)CCc2cc(C)c(O)c(C(C)(C)C)c2)cc(C(C)(C)C)c1O | inactive |
| CN(C)C(=S)SC(=S)N(C)C | inactive |
| CC(C)CC(C)CC(O)CC(C)C (stereo not drawn) | inactive |
| O=CCc1ccccc1 | inactive |
| COc1ccc(N=Nc2cc(C)c(N=Nc3ccc(S(=O)(=O)O)cc3)cc2OC)cc1 | inactive |
| C=C(C)C(=O)OCCOC1CC2CC1C1C=CCC21 (stereo not drawn) | inactive |
| C1CCCCC1 | inactive |
| CCCC(=O)OC(C)(C)Cc1ccccc1 | inactive |
| Nc1ccn([C@H]2CS[C@@H](CO)O2)c(=O)n1 | inactive |
| CS(=O)(=O)c1ccc(Cl)cc1 | inactive |
| O=C(CC(=O)c1ccccc1)c1ccccc1 | inactive |
| C=Cc1ccc(C)cc1 | inactive |
| Cc1c(Cl)cccc1[N+](=O)[O-] | inactive |
| C=C(C)C(=O)OCCOCCOCCOCCOC(=O)C(=C)C | inactive |
| O=C(c1ccccc1)C(O)c1ccccc1 (stereo not drawn) | inactive |
| CN1C(=O)c2ccccc2C1=O | inactive |
| COCCOC(=O)c1ccccc1C(=O)OCCOC | inactive |
| IC(I)I | inactive |

target: human Retinoid X Receptor beta (RXRb), RXRB (gene 6257) (UniProt P28702); assay: ATG_RXRb_TRANS: Attagene TRANS-FACTORIAL HepG2 Assay for human Retinoid X Receptor beta (RXRb) (AID 2283013)
Sequence (P28702 whole entry, looked up, the tested form may be a part): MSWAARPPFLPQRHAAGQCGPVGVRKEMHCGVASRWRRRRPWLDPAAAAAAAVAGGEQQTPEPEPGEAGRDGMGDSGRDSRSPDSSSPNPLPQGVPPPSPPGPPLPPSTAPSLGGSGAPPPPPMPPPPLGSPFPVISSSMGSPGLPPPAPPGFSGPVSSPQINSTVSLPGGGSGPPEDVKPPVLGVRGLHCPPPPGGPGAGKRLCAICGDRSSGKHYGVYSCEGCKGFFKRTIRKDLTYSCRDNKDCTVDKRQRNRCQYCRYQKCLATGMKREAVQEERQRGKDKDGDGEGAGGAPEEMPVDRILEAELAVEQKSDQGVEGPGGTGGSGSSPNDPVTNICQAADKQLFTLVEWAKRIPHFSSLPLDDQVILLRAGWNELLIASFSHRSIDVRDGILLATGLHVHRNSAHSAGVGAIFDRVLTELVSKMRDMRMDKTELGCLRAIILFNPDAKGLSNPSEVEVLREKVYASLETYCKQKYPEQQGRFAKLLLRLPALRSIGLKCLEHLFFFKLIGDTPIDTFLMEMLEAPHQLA
Summary of the method: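 Chimeric receptor-Gal4 activity was assessed in transiently transfected human HepG2 cells after 24 h exposure. Transcripts from GAL4-UAS reporters were quantified by fluorescent RT-PCR and capillary electrophoresis, with DMSO as negative control and baseline.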

| Compound | outcome | AC50 |
| --- | --- | --- |
| CS(C)=O | inactive | – |
| [O-]n1ccccc1=S.[O-]n1ccccc1=S.[Zn+2] | inactive | – |
| Nc1ccc2c(O)cc(S(=O)(=O)O)cc2c1 | inactive | – |
| CCCCC(CC)COC(C)=O (stereo not drawn) | inactive | – |
| CCN(CCN)c1cccc(C)c1 | inactive | – |
| C=CC(C)C#N (stereo not drawn) | inactive | – |
| Brc1ccc(Br)c(Br)c1 | – | 137 µM (active) |
| OC[C@H]1O[C@@H]2O[C@H]3[C@H](O)[C@@H](O)[C@@H](O[C@H]4[C@H](O)[C@@H](O)[C@@H](O[C@H]5[C@H](O)[C@@H](O)[C@@H](O[C@H]6[C@H](O)[C@@H](O)[C@@H](O[C@H]7[C@H](O)[C@@H](O)[C@@H](O[C@H]8[C@H](O)[C@@H](O)[C@@H](O[C@H]9[C@H](O)[C@@H](O)[C@@H](O[C@H]1[C@H](O)[C@H]2O)O[C@@H]9CO)O[C@@H]8CO)O[C@@H]7CO)O[C@@H]6CO)O[C@@H]5CO)O[C@@H]4CO)O[C@@H]3CO | inactive | – |
| Cc1cc(CCC(=O)OCCOCCOCCOC(=O)CCc2cc(C)c(O)c(C(C)(C)C)c2)cc(C(C)(C)C)c1O | inactive | – |
| CN(C)C(=S)SC(=S)N(C)C | inactive | – |
| CC(C)CC(C)CC(O)CC(C)C (stereo not drawn) | inactive | – |
| O=CCc1ccccc1 | inactive | – |
| C1CCCCC1 | inactive | – |
| CCCC(=O)OC(C)(C)Cc1ccccc1 | – | 63.9 µM (active) |
| CS(=O)(=O)c1ccc(Cl)cc1 | inactive | – |
| O=C(CC(=O)c1ccccc1)c1ccccc1 | inactive | – |
| C=Cc1ccc(C)cc1 | inactive | – |
| Cc1c(Cl)cccc1[N+](=O)[O-] | inactive | – |
| IC(I)I | inactive | – |

target: human Thyroid Receptor alpha (THRa1), THRA (gene 7067) (UniProt P10827); assay: ATG_THRa1_TRANS: Attagene TRANS-FACTORIAL HepG2 Assay for human Thyroid Receptor alpha (THRa1) (AID 2283014)
Sequence (P10827 whole entry, looked up, the tested form may be a part): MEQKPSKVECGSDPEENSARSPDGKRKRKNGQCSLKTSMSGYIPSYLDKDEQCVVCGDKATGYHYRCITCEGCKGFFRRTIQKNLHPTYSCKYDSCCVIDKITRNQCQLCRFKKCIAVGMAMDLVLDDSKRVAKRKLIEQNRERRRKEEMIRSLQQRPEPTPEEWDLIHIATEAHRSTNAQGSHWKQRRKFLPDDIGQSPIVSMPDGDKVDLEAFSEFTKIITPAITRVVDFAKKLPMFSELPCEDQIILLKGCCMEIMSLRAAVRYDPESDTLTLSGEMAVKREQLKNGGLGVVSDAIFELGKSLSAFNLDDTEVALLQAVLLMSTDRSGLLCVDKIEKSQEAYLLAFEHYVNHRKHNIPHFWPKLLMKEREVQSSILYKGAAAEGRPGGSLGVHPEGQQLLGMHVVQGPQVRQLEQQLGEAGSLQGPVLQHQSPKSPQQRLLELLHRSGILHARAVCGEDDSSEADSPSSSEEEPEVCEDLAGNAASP
Summary of the method: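 HepG2 cells transiently transfected with multiplexed GAL4-UAS reporter units for exogenous chimeric THRa1-Gal4; reporter mRNA measured 24 h after dosing by RT-PCR, 6-FAM labelling, HpaI digestion and capillary electrophoresis. Gain-of-signal fitted versus DMSO baseline.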

| Compound | outcome | AC50 |
| --- | --- | --- |
| CCCC[P+](CCCC)(CCCC)CCCC | inactive | – |
| CS(C)=O | inactive | – |
| C=C(C#N)C(=O)OCC | inactive | – |
| CCN(CCN)c1cccc(C)c1 | inactive | – |
| C=CC(C)C#N (stereo not drawn) | inactive | – |
| C/C=C(\C)C(=O)OCCc1ccccc1 | inactive | – |
| Cc1cc(CCC(=O)OCCOCCOCCOC(=O)CCc2cc(C)c(O)c(C(C)(C)C)c2)cc(C(C)(C)C)c1O | inactive | – |
| CC(C)CC(C)CC(O)CC(C)C (stereo not drawn) | inactive | – |
| Nc1ccn([C@H]2CS[C@@H](CO)O2)c(=O)n1 | inactive | – |
| O=C(CC(=O)c1ccccc1)c1ccccc1 | – | 58.5 µM (active) |
| C=Cc1ccc(C)cc1 | inactive | – |
| O=C(c1ccccc1)C(O)c1ccccc1 (stereo not drawn) | inactive | – |
| IC(I)I | inactive | – |
